Source: the supplement of paper PMC9950053
Where a name gives a salt, the structure may show the parent alone.

test system: Danio rerio larvae (5 dpf); assay: habituation (activity change first vs second 5 min of 1-s interval sound, period 17) minus DMSO control (percentage points); higher = larger habituation measure than DMSO larvae; details: 10 µM; exposure time: 3 h pre-incubation + 3 h imaging
Method: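 Wild-type 5 dpf zebrafish larvae (n=48 per drug, 96-well plates, 28.5 °C) were exposed to Tocris FDA-approved library compounds at 10 µM (0.1% DMSO) for 3 h before and 3 h during imaging. Images were taken every 6 s during visual (moving coloured lines) and acoustic stimuli, and larvae were tracked with the DeepLabCut-based Z-LaP Tracker. Each behavioural measure is the treated-group mean minus the DMSO vehicle control mean (n=844), in percentage points. This mapping covers compounds with 4-character plate codes.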

SMILES	habituation
N#Cc1ccc(C(c2ccc(C#N)cc2)n2cncn2)cc1 [Letrozole]	3.66
Cc1ccc(-c2cc(C(F)(F)F)nn2-c2ccc(S(N)(=O)=O)cc2)cc1 [Celecoxib]	-9.16
COc1ccc(-c2ccc3cc(C(=O)O)ccc3c2)cc1C12CC3CC(CC(C3)C1)C2 [Adapalene]	1.1
CCCCc1nc(Cl)c(CO)n1Cc1ccc(-c2ccccc2-c2nnn[nH]2)cc1 [Losartan potassium]	1.01
Nc1ncn([C@@H]2O[C@H](CO)[C@@H](O)[C@H]2O)c(=O)n1 [5-Azacytidine]	0.429
CCCN(CCC)S(=O)(=O)c1ccc(C(=O)O)cc1 [Probenecid]	3.79
COC(=O)C1=C(C)NC(C)=C(C(=O)OC(C)C)C1c1cccc2nonc12 (stereo not given) [Isradipine]	-15.1
CN1CC[C@@H](NC(=O)Nc2ccc(C#N)cc2)C[C@@H]1c1nc2ccccc2[nH]1	-0.504
Nc1ccn([C@@H]2O[C@H](CO)[C@@H](O)C2(F)F)c(=O)n1 [Gemcitabine hydrochloride]	-1.55
Cc1cccc(C)c1OCC(C)N (stereo not given) [Mexiletine hydrochloride]	6.36
CO[C@H]1/C=C/O[C@@]2(C)Oc3c(C)c(O)c4c(O)c(c5c(nc6cc(C)ccn65)c4c3C2=O)NC(=O)/C(C)=C\C=C\[C@H](C)[C@H](O)[C@@H](C)[C@@H](O)[C@@H](C)[C@H](OC(C)=O)[C@@H]1C [Rifaximin]	-3.24
Cc1cc(C2CCCCC2)n(O)c(=O)c1 [Ciclopirox]	-2.51
C#C[C@]1(O)CC[C@H]2[C@@H]3CCC4=CC(=O)CC[C@@H]4[C@H]3CC[C@@]21CC [Levonorgestrel]	-7.5
O=C(O[C@@H]1C[C@@H]2C[C@H]3C[C@H](C1)N2CC3=O)c1c[nH]c2ccccc12 [Dolasetron mesylate]	1.05
CCOc1nc2cccc(C(=O)O)c2n1Cc1ccc(-c2ccccc2-c2nnn[nH]2)cc1 [Candesartan]	5.98
CCCCCCCCc1ccc(CCC(N)(CO)CO)cc1	-0.454
O=C(Nc1c(Cl)cncc1Cl)c1ccc(OC(F)F)c(OCC2CC2)c1 [Roflumilast]	-2.44
CC1=Nc2ccc(Cl)cc2S(=O)(=O)N1 [Diazoxide]	8.87
CCC(=O)O[C@]1(C(=O)SCF)[C@H](C)C[C@H]2[C@@H]3C[C@H](F)C4=CC(=O)C=C[C@]4(C)[C@@]3(F)[C@@H](O)C[C@@]21C [Fluticasone propionate]	2.72
CS(=O)(=O)CCNCc1ccc(-c2ccc3ncnc(Nc4ccc(OCc5cccc(F)c5)c(Cl)c4)c3c2)o1 [Lapatinib]	-1.33

SMILES	habituation
CN1CCN2c3ncccc3Cc3ccccc3C2C1 (stereo not given) [Mirtazapine]	-1.26
O=C(NCC1CCCCN1)c1cc(OCC(F)(F)F)ccc1OCC(F)(F)F (stereo not given) [Flecainide acetate]	0.225
OCCOCCN1CCN(C2=Nc3ccccc3Sc3ccccc32)CC1 [Quetiapine hemifumarate]	-4.22
Cc1ccc(NC(=O)c2ccc(CN3CCN(C)CC3)cc2)cc1Nc1nccc(-c2cccnc2)n1 [Imatinib mesylate]	1.88
O=C1CCc2cc(OCCCCc3nnnn3C3CCCCC3)ccc2N1 [Cilostazol]	0.0793
C[C@]12CCC(=O)C=C1CC[C@@H]1[C@@H]2[C@@H](O)C[C@@]2(C)[C@H]1CC[C@]2(O)C(=O)CO [Hydrocortisone]	4.44
CC(C)C(=O)Nc1ccc([N+](=O)[O-])c(C(F)(F)F)c1 [Flutamide]	-15.4
CC(C)c1ccc2oc3nc(N)c(C(=O)O)cc3c(=O)c2c1 [Amlexanox]	-2.56
CCN(Cc1ccncc1)C(=O)C(CO)c1ccccc1 (stereo not given) [Tropicamide]	2.39
CN1CCC[C@@H]1CCO[C@](C)(c1ccccc1)c1ccc(Cl)cc1 [Clemastine fumarate]	-6.62
CC(=O)O[C@]1(C(C)=O)CC[C@H]2[C@@H]3C=C(C)C4=CC(=O)CC[C@]4(C)[C@H]3CC[C@@]21C [Megestrol Acetate]	-3.62
CCOc1nc2cccc(C(=O)O)c2n1Cc1ccc(-c2ccccc2-c2noc(=O)[nH]2)cc1 [Azilsartan]	8.15
CN(C)CC/C=C1/c2ccccc2COc2ccc(CC(=O)O)cc21 [Olopatadine hydrochloride]	-0.266
CCCCC(=O)N(Cc1ccc(-c2ccccc2-c2nnn[nH]2)cc1)[C@H](C(=O)O)C(C)C [Valsartan]	2.48
CC(C)c1nc(N(C)S(C)(=O)=O)nc(-c2ccc(F)cc2)c1/C=C/[C@@H](O)C[C@@H](O)CC(=O)O [Rosuvastatin calcium]	1.27
C/C(O)=C(\C#N)C(=O)Nc1ccc(C(F)(F)F)cc1 [Teriflunomide]	-2.85
CCOc1cc(CC(=O)N[C@@H](CC(C)C)c2ccccc2N2CCCCC2)ccc1C(=O)O [Repaglinide]	-7.53
CC(C)n1c(/C=C/C(O)CC(O)CC(=O)O)c(-c2ccc(F)cc2)c2ccccc21 (stereo not given) [Fluvastatin sodium]	2.02
CC(C)[C@H]1CC[C@H](C(=O)N[C@H](Cc2ccccc2)C(=O)O)CC1 [Nateglinide]	-2.04
O=C(c1ccc(OCCN2CCCCC2)cc1)c1c(-c2ccc(O)cc2)sc2cc(O)ccc12 [Raloxifene hydrochloride]	-3.07
